Among the data in PubChem BioAssay (EPA / NIEHS) are outcome and AC50 values, retold here.

Assay [1] can be described thus: BSK_3C_VCAM1: BioMAP Diversity Plus: 3C Assay for Vascular cell adhesion molecule 1 (VCAM1) Biomarker Activity (AID 2282999; active = hit-call score of the fitted dose curve at least 0.9, where 1 is the maximum; inactive = score below 0.9). Particulars: BioMAP 3C HUVEC, VCAM1 ELISA, cytokine-stimulated; actives raise or lower the signal. A digest of the protocol: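 Human umbilical vein endothelial cells (3C system), biomarker read by ELISA 24 h after dosing; bidirectional fit against DMSO baseline. Cytotoxicity tracked by SRB total-protein staining in parallel cultures at biomarker time.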
(In general: ELISA stands for enzyme-linked immunosorbent assay.)

A short description of assay [2]: BSK_4H_Eotaxin3: BioMAP Diversity Plus: 4H Assay for Eotaxin 3 Biomarker Activity (AID 2283000; active = hit-call score of the fitted dose curve at least 0.9, where 1 is the maximum; inactive = score below 0.9;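 also: CCL26 protein level quantified by ELISA in parallel with SRB cytotoxicity check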). The settings on record: primary human endothelial cells (HUVEC); actives raise or lower the signal. The procedure, abridged: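 Human umbilical vein endothelial cells (BSK_4H system) dosed with test chemical; Eotaxin-3 (CCL26) measured by ELISA 24 h after dosing. Bidirectional curve fitting relative to DMSO negative control as baseline.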

Assay [3] addresses human Peroxisome Proliferator-activated Receptor alpha (PPARa), PPARA (gene 5465) (UniProt Q07869). The assay is described as follows: ATG_PPARa_TRANS: Attagene TRANS-FACTORIAL HepG2 Assay for human Peroxisome Proliferator-activated Receptor alpha (PPARa) (AID 2283001). The procedure, abridged:
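HepG2 cells transiently transfected with multiplexed GAL4-UAS reporters driven by exogenous chimeric NR-Gal4 proteins; reporter mRNA measured after 24 h dosing. Read-out by RT-PCR, 6-FAM labelling, HpaI digestion and capillary electrophoresis; gain of signal versus DMSO.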

Read-out in assay [4]: Intercellular Adhesion Molecule 1 (ICAM1), ICAM1 (gene 3383)
The experiment in a line: BSK_3C_ICAM1: BioMAP Diversity Plus: 3C Assay for Intercellular Adhesion Molecule 1 (ICAM1) Biomarker Activity (AID 2283003; active = hit-call score of the fitted dose curve at least 0.9, where 1 is the maximum; inactive = score below 0.9). The settings on record: primary human endothelial cells (HUVEC); actives raise or lower the signal. A digest of the protocol: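 ICAM-1 levels measured by ELISA after HUVEC cultures in the 3C system had been dosed for 24 h. Gain or loss of signal relative to DMSO was fitted in both directions.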

Assay [5] deals with human Retinoic Acid Receptor beta (RARb), RARB (gene 5915) (UniProt P10826). The assay is described as follows: ATG_RARb_TRANS: Attagene TRANS-FACTORIAL HepG2 Assay for human Retinoic Acid Receptor beta (AID 2283004). A digest of the protocol:
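Induction of reporter mRNA from a chimeric RARb-Gal4 construct was measured by RT-PCR, FAM labelling, HpaI digestion and capillary electrophoresis. Measurements followed 24 h compound treatment of transiently transfected human HepG2 liver cells, with DMSO as baseline.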

The target in assay [6] is Retinoic acid receptor alpha (Homo sapiens) (UniProt P10276). The experiment in a line: ATG_RARa_TRANS: Attagene TRANS-FACTORIAL HepG2 Assay for human Retinoic Acid Receptor alpha (RARa) (AID 2283005). A digest of the protocol:
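HepG2 transiently transfected with multiplex GAL4-UAS reporter units including a human RARa–GAL4 chimera; 24 h compound exposure. Reporter mRNA quantified by RT-PCR, 6-FAM labeling and capillary electrophoresis; gain of signal versus DMSO.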

Assay [7] can be described thus: BSK_3C_Proliferation: Cell Proliferation Assessment in the BioMAP Diversity Plus: 3C Assay (AID 2283006; active = hit-call score of the fitted dose curve at least 0.9, where 1 is the maximum; inactive = score below 0.9). Particulars: primary human endothelial cells (HUVEC). A digest of the protocol: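 Read-out is total protein by SRB absorbance at 560 nm, taken as a proxy for relative cell number. Primary human umbilical vein endothelium cultured below confluence was dosed for 48 h, TCA-fixed and SRB-stained; curves were fitted bidirectionally versus DMSO.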

In assay [8] the target is Peroxisome proliferator-activated receptor gamma (Homo sapiens) (UniProt P37231). The experiment in a line: ATG_PPARg_TRANS: Attagene TRANS-FACTORIAL HepG2 Assay for human Peroxisome Proliferator-activated Receptor-gamma (PPARg) (AID 2283007). The procedure, abridged:
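Multiplexed reporter transcription units in HepG2, 24 h dosing, reporter transcripts quantified by fluorescent RT-PCR and capillary electrophoresis. Increase over DMSO scored.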

For assay [9], the target named is Nuclear receptor subfamily 1 group I member 2 (Homo sapiens) (UniProt O75469). The experiment in a line: ATG_PXR_TRANS: Attagene TRANS-FACTORIAL HepG2 Assay for human Pregnane X Receptor (PXR) (AID 2283008). The procedure, abridged: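 Read-out is fluorescence of labelled reporter cDNA fragments separated by capillary electrophoresis after RT-PCR and HpaI digestion. Source: HepG2 cells carrying PXR-GAL4/UAS reporter constructs, treated 24 h; activity fitted upward relative to DMSO.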

In assay [10] the target is human Retinoic Acid Receptor gamma (RARg), RARG (gene 5916) (UniProt P13631). The assay is described as follows: ATG_RARg_TRANS: Attagene TRANS-FACTORIAL HepG2 Assay for human Retinoic Acid Receptor gamma (RARg) (AID 2283009). A digest of the protocol:
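Transient transfection of HepG2 with multi-reporter constructs, then 24 h chemical treatment. Total RNA isolated, reverse-transcribed, PCR-amplified, fluorescently labelled and resolved by capillary electrophoresis; activity scored as mRNA induction versus DMSO.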

Assay [11] concerns the target human RAR-related Orphan Receptor gamma (RORg), RORC (gene 6097) (UniProt P51449). The assay is described as follows: ATG_RORg_TRANS: Attagene TRANS-FACTORIAL HepG2 Assay for human RAR-related Orphan Receptor gamma (RORg) (AID 2283011). The procedure, abridged: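 Reporter transcripts from a transfected RORg-GAL4 chimera in HepG2 cells were quantified 24 h after dosing by RT-PCR, 6-FAM labelling, HpaI digestion and capillary electrophoresis; increases over DMSO baseline were fitted.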

For assay [12], the target named is Retinoic acid receptor RXR-alpha (Homo sapiens) (UniProt P19793). The assay is described as follows: ATG_RXRa_TRANS: Attagene TRANS-FACTORIAL HepG2 Assay for human Retinoid X Receptor alpha (RXRa) (AID 2283012). A digest of the protocol: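 Transient transfection of human HepG2 with multiple GAL4-UAS reporter constructs; 24 h compound exposure; total RNA isolated, reverse-transcribed, PCR-amplified, 6-FAM labelled, HpaI-cut, resolved by capillary electrophoresis. Positive-direction fit versus DMSO.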
Retinoic acid receptor RXR-alpha (Homo sapiens), sequence (P19793 whole entry, looked up, the tested form may be a part): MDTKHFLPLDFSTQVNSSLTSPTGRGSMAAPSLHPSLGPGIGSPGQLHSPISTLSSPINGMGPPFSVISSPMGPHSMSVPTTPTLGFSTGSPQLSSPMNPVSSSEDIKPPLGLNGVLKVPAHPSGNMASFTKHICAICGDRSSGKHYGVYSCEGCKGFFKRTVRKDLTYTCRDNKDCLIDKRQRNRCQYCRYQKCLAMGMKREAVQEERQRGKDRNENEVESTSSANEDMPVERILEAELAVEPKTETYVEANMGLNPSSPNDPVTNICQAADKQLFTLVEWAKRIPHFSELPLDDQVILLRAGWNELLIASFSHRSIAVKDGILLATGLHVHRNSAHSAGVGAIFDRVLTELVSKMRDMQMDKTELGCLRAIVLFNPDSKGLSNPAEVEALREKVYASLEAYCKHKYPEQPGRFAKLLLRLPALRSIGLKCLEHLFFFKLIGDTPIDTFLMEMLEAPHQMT

The target of assay [13] is human Retinoid X Receptor beta (RXRb), RXRB (gene 6257) (UniProt P28702). The assay is described as follows: ATG_RXRb_TRANS: Attagene TRANS-FACTORIAL HepG2 Assay for human Retinoid X Receptor beta (RXRb) (AID 2283013). A digest of the protocol: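 Transfect HepG2 with GAL4-UAS multi-reporter constructs (chimeric NR-Gal4, TRANS format); dose compound 24 h; isolate RNA, RT-PCR, FAM primer extension, HpaI digest; quantify by capillary electrophoresis; positive direction vs DMSO.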
human Retinoid X Receptor beta (RXRb), RXRB (gene 6257), sequence (P28702 whole entry, looked up, the tested form may be a part): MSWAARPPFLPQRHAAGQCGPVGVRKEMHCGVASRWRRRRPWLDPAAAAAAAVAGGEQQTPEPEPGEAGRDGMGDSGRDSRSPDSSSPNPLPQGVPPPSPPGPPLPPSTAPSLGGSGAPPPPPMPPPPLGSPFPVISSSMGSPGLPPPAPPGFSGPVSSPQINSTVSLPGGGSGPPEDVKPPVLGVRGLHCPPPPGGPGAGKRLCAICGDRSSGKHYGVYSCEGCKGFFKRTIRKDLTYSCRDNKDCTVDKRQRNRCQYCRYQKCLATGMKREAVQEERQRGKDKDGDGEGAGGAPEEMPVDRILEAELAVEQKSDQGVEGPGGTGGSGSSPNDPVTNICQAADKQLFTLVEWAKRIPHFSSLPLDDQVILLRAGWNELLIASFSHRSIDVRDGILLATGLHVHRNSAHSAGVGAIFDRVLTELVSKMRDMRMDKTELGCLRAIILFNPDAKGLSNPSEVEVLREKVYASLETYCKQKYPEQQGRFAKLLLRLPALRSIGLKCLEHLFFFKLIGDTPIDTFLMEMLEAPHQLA

Read-out in assay [14]: E-selectin (Homo sapiens) (UniProt P16581)
The assay is described as follows: BSK_3C_Eselectin: BioMAP Diversity Plus: 3C Assay for Eselectin Biomarker Activity (AID 2283015; active = hit-call score of the fitted dose curve at least 0.9, where 1 is the maximum; inactive = score below 0.9;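 also: cell surface E-selectin protein quantified by ELISA 24 h after dosing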). The settings on record: primary human endothelial cells (HUVEC); actives raise or lower the signal. The procedure, abridged: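 E-selectin ELISA readout, fitted bidirectionally relative to DMSO, taken 24 h post-dosing in HUVEC cultures of the 3C system. Overt cytotoxicity tracked with sulforhodamine B staining of parallel wells.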

Read-out in assay [15]: Interleukin-1 alpha (IL1a), IL1A (gene 3552)
The experiment in a line: BSK_BE3C_IL1a: BioMAP Diversity Plus: BE3C Assay for Interleukin-1 alpha (IL1a) Biomarker Activity (AID 2283016; active = hit-call score of the fitted dose curve at least 0.9, where 1 is the maximum; inactive = score below 0.9). Particulars: primary human bronchial epithelial cells; actives raise or lower the signal. The procedure, abridged:
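BE3C primary human bronchial epithelium; cpd 24 h; IL-1a by ELISA; bidirectional fit vs DMSO; parallel SRB (0.1% SRB, 10% TCA fix, 560 nm) for cytotoxicity.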

Read-out in assay [16]: Monocyte Chemoattractant Protein-1 (MCP1), CCL2 (gene 6347)
The assay is described as follows: BSK_3C_MCP1: BioMAP Diversity Plus: 3C Assay for Monocyte Chemoattractant Protein-1 (MCP1) Biomarker Activity (AID 2283017; active = hit-call score of the fitted dose curve at least 0.9, where 1 is the maximum; inactive = score below 0.9). The settings on record: primary human endothelial cells (HUVEC); actives raise or lower the signal. A digest of the protocol: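 MCP-1 was measured by ELISA 24 h after dosing in primary HUVEC 3C cultures and fitted in both directions relative to DMSO; cytotoxicity was checked by SRB total-protein staining in parallel wells.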

Read-out in assay [17]: Monocyte Chemoattractant Protein-1 (MCP1), CCL2 (gene 6347)
The assay is described as follows: BSK_4H_MCP1: BioMAP Diversity Plus: 4H Assay for Monocyte Chemoattractant Protein-1 (MCP1) Biomarker Activity (AID 2283018; active = hit-call score of the fitted dose curve at least 0.9, where 1 is the maximum; inactive = score below 0.9). Particulars: primary human endothelial cells (HUVEC); actives raise or lower the signal. The procedure, abridged: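 ELISA read-out of MCP-1 from human vascular endothelial primary cells taken at 24 hours after compound exposure. Activity was fitted in both directions relative to DMSO, which served as negative control.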

The target of assay [18] is human RAR-related Orphan Receptor beta (RORb), RORB (gene 6096) (UniProt Q92753). The assay is described as follows: ATG_RORb_TRANS: Attagene TRANS-FACTORIAL HepG2 Assay for human RAR-related Orphan Receptor beta (RORb) (AID 2283010). The procedure, abridged:
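Readout is reporter-gene mRNA induction, detected as fluorescence after RT-PCR and capillary electrophoresis, fitted for gain of signal against DMSO controls. Transiently transfected HepG2 liver cells carrying GAL4-UAS reporter constructs were treated for 24 hours.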

The target in assay [19] is human Thyroid Receptor alpha (THRa1), THRA (gene 7067) (UniProt P10827). The assay is described as follows: ATG_THRa1_TRANS: Attagene TRANS-FACTORIAL HepG2 Assay for human Thyroid Receptor alpha (THRa1) (AID 2283014). A digest of the protocol: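 Transcripts from GAL4-UAS-driven reporters, measured after 24 h compound exposure by RT-PCR plus capillary electrophoresis of 6-FAM-labeled fragments, were fitted for gain of signal relative to DMSO. Cells: transiently transfected HepG2 expressing NR-Gal4 chimeras.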
human Thyroid Receptor alpha (THRa1), THRA (gene 7067), sequence (P10827 whole entry, looked up, the tested form may be a part): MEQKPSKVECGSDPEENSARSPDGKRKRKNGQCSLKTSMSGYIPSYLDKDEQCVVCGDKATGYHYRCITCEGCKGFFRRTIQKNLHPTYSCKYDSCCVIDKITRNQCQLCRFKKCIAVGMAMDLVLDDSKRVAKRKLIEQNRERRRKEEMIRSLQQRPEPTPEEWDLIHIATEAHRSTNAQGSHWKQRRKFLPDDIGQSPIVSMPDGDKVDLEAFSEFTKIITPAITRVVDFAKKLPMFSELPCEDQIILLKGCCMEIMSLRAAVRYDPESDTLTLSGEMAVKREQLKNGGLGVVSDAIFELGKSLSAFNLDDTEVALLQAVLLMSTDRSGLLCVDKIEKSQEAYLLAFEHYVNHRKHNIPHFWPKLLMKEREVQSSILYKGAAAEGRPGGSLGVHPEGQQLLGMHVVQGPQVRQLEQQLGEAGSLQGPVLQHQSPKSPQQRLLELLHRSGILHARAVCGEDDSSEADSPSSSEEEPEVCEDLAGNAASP

Assay [20] deals with human Peroxisome Proliferator-activated Receptor delta (PPARd), PPARD (gene 5467) (UniProt Q03181). The assay is described as follows: ATG_PPARd_TRANS: Attagene TRANS-FACTORIAL HepG2 Assay for human Peroxisome Proliferator-activated Receptor delta (PPARd) (AID 2283002). The procedure, abridged:
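Fluorescence from capillary electrophoresis of labelled RT-PCR reporter fragments gives the signal; DMSO sets baseline. Cells: HepG2 transiently carrying GAL4-UAS reporter units plus chimeric nuclear receptor-Gal4 proteins, exposed to chemicals for 24 h.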

Inconclusive results are not listed. Active and inactive are the calls of the source. The calls were made as follows, unless noted: active = hit-call score of the fitted dose curve at least 0.9, where 1 is the maximum; inconclusive = response in the unintended direction; inactive = score below 0.9.

human RAR-related Orphan Receptor gamma (RORg), RORC (gene 6097), sequence (P51449 whole entry, looked up, the tested form may be a part): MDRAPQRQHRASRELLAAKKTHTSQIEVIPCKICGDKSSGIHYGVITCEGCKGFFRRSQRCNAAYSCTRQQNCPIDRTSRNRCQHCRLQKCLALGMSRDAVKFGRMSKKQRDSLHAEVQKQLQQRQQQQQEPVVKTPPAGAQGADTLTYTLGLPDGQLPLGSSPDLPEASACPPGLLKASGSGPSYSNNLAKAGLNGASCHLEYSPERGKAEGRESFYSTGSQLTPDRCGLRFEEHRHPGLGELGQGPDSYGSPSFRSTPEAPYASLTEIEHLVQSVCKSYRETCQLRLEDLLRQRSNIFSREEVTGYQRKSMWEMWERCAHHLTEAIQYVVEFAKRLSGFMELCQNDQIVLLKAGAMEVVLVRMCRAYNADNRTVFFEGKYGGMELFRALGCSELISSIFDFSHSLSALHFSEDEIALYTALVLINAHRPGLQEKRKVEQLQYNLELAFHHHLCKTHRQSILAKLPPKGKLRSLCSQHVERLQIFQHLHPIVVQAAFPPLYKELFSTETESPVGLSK
human Retinoic Acid Receptor gamma (RARg), RARG (gene 5916), sequence (P13631 whole entry, looked up): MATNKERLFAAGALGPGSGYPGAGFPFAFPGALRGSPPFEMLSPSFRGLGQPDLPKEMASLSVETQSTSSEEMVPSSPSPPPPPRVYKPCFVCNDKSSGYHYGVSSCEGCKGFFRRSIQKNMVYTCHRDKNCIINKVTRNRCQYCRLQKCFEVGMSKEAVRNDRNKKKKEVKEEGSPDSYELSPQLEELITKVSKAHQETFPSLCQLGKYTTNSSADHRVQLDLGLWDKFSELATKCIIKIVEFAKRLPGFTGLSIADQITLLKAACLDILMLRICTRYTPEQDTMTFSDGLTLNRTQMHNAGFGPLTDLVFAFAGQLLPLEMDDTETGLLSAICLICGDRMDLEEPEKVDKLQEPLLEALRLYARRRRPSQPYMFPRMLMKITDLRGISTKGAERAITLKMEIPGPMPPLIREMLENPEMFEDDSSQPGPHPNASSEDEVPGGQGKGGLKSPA
human RAR-related Orphan Receptor beta (RORb), RORB (gene 6096), sequence (Q92753 whole entry, looked up, the tested form may be a part): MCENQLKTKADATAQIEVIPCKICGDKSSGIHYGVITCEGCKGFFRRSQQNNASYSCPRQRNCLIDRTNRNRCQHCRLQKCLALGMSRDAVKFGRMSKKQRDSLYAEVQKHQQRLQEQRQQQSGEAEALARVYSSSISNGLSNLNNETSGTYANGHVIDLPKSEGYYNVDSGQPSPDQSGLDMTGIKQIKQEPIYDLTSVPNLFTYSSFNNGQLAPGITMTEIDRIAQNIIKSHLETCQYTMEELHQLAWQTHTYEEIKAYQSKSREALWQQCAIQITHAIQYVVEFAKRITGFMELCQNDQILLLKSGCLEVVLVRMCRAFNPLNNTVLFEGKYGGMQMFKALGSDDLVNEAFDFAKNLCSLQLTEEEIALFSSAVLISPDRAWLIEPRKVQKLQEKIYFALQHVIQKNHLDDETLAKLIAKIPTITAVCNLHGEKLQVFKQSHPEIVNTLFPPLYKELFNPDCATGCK
human Retinoic Acid Receptor beta (RARb), RARB (gene 5915), sequence (P10826 whole entry, looked up, the tested form may be a part): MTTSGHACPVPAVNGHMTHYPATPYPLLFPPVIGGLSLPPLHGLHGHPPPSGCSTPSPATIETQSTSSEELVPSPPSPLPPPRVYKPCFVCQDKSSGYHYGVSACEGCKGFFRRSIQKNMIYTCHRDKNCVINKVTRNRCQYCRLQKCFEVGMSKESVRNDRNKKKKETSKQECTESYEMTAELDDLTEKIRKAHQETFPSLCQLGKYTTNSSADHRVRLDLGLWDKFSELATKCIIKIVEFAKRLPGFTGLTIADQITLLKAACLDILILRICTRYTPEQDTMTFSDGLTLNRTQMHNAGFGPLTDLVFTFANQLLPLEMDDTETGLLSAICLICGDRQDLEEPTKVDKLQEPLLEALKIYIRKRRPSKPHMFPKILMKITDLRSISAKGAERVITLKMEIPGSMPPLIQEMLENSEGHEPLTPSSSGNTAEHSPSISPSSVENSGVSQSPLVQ
Retinoic acid receptor alpha (Homo sapiens), sequence (P10276 whole entry, looked up, the tested form may be a part): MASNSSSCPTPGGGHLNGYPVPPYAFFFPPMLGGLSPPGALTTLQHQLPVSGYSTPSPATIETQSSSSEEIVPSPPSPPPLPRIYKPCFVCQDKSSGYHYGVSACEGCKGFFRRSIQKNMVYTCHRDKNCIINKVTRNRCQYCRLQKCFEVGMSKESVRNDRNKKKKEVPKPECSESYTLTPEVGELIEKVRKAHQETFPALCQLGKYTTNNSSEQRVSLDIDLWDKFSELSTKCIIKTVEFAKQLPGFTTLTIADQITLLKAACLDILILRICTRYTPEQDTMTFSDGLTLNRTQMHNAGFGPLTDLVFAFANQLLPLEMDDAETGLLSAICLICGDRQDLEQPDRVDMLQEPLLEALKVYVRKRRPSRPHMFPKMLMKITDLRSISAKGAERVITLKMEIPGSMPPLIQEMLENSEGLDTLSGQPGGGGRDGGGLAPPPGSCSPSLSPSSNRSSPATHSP
human Peroxisome Proliferator-activated Receptor delta (PPARd), PPARD (gene 5467), sequence (Q03181 whole entry, looked up, the tested form may be a part): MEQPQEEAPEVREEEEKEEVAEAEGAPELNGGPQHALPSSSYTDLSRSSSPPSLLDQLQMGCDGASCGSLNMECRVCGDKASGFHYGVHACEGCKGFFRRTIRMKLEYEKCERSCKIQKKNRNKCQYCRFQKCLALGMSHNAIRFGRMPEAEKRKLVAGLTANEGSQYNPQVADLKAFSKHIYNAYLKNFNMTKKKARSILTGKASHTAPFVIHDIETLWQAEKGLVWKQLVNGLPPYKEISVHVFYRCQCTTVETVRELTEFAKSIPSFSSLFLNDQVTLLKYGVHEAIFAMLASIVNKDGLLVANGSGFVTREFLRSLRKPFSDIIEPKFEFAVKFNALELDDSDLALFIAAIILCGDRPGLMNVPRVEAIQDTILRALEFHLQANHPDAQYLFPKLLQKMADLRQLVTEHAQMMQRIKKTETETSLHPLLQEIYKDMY
E-selectin (Homo sapiens), sequence (P16581 whole entry, looked up): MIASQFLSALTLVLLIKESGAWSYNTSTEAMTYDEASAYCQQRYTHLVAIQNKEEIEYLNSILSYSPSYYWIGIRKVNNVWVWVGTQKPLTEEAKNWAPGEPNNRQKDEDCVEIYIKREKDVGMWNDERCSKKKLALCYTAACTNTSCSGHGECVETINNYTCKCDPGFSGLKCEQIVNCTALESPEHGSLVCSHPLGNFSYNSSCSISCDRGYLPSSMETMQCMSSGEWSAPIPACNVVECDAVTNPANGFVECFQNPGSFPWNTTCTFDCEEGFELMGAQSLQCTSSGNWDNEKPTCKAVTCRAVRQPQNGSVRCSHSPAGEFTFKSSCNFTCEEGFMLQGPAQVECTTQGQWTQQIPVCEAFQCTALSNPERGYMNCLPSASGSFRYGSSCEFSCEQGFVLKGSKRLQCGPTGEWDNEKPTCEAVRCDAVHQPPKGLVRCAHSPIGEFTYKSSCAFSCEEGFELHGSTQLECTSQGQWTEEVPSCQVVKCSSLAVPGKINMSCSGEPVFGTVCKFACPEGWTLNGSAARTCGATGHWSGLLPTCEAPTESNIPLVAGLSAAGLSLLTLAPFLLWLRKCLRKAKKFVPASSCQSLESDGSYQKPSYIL

One may read the AC50 as the midpoint of the concentration-response curve, whichever way the signal moves. As to `CS(=O)(=O)c1cc(C(F)(F)F)ccc1C(=O)c1cnoc1C1CC1`, the outcome in [1], in [2], in assay [3], in assay [4], in assay [5] and in assay [6] was inactive. In addition, the outcome in assay [7], in [9], in [10], in assay [11], in assay [12] and in assay [13] was inactive. Besides, the result in [14], in assay [15], in assay [16] and in [17] was inactive. In assay [8], the concentration at half-maximal activity (AC50) was 14.2 µM (active).

Take `COCc1cnc(C2=NC(C)(C(C)C)C(=O)N2)c(C(=O)O)c1` (centres undefined): the outcome in assay [1], in [2], in assay [3], in assay [4], in assay [5] and in assay [6] was inactive. In addition, the outcome in assay [7], in assay [8], in assay [9], in assay [10], in assay [18] and in assay [12] was inactive. The compound was classed as inactive in [13], in assay [19], in [14], in assay [15], in assay [16] and in assay [17].

As to `Cc1cnc(C2=NC(C)(C(C)C)C(=O)N2)c(C(=O)O)c1` (centres undefined), the outcome in [1], in [2], in assay [3], in [4], in assay [6] and in assay [7] was inactive. The compound was classed as inactive in assay [8], in assay [10], in assay [18], in assay [11], in assay [12] and in [13]. Further, the call in assay [19], in assay [14], in assay [15], in assay [16] and in assay [17] was inactive. Further, the half-maximal activity concentration (AC50) in [9] is 50 µM (active).

For `CN/C(=N\[N+](=O)[O-])NCc1cnc(Cl)s1`, the outcome in assay [1], in [2], in assay [3], in [4], in assay [6] and in assay [7] was inactive. The compound was classed as inactive in assay [9], in assay [19], in assay [14], in assay [15], in assay [16] and in assay [17].

In the case of `O=P(O)(O)CCCl`, the result in [1], in assay [2], in assay [3], in assay [20], in assay [4] and in assay [5] was inactive. The compound was called inactive in assay [6], in assay [7], in assay [8], in assay [9], in assay [10] and in [11]. Moreover, the compound was called inactive in [12], in assay [13], in assay [14], in assay [15] and in assay [17].

In the case of `CCCN(CC)CC1COC2(CCC(C(C)(C)C)CC2)O1` (centres undefined), the outcome in [1], in assay [2], in assay [3], in [20], in assay [4] and in assay [7] was inactive. The result in assay [9], in assay [10], in assay [18], in assay [11], in assay [12] and in assay [13] was inactive. Also, the outcome in [19], in assay [14], in assay [15], in assay [16] and in [17] was inactive.

Turning to `N#CN=C1SCCN1Cc1ccc(Cl)nc1`, the outcome in assay [1], in assay [2], in assay [3], in [20], in assay [4] and in [6] was inactive. The result in assay [7], in assay [8], in assay [9], in [18], in [12] and in assay [13] was inactive. Besides, the outcome in assay [14], in assay [15] and in assay [17] was inactive.
